These compounds were tested against Dual specificity protein kinase CLK3 (Homo sapiens) (UniProt P49761). Settings: at 1 µM.
Chain of Dual specificity protein kinase CLK3 (Homo sapiens) (P49761 whole entry, looked up): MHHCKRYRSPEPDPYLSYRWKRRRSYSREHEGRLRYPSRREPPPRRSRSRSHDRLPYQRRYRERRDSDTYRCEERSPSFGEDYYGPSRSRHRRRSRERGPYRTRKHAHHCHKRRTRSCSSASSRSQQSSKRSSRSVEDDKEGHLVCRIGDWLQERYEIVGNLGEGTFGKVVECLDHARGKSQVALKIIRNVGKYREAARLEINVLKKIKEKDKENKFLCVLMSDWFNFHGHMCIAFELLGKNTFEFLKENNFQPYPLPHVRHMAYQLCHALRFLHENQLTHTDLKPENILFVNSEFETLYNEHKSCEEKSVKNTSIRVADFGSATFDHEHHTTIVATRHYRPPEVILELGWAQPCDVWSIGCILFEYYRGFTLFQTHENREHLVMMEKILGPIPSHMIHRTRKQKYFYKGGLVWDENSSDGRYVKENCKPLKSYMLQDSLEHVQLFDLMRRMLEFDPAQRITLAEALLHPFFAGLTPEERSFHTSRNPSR

Row | Compound | inhibition [%]
1 | CC(C)c1ccc(Nc2nccc(-c3cnn4ncccc34)n2)cc1 | 14
2 | NS(=O)(=O)c1ccc(NC=C2C(=O)Nc3ccc4ncsc4c32)cc1 | 17.3
3 | COC(=O)c1cncc(/C=C/c2c(C)cc(O)cc2C)c1 | 3.16
4 | Nc1nccc(C#Cc2cncnc2Nc2ccc(OCc3cccc(F)c3)c(Cl)c2)n1 | 3.1
5 | Oc1cccc(-c2nc(-c3ccccc3)[nH]c2-c2ccncc2)c1 | 2.52
6 | Cc1ccc2c(-c3ccnc(Nc4ccc5c(c4)OCCO5)n3)c(-c3ccc(C(F)(F)F)cc3)nn2n1 | 0.07
7 | Nc1nccc(-c2c(-c3ccc(F)cc3)nn3cc(C(F)(F)F)ccc23)n1 | 0.23
8 | CCOc1nccc2c1nc(-c1nonc1N)n2CC | 2.9
9 | CCCN1CCCC(c2ccc(Nc3nc(Nc4cc(F)ccc4C(N)=O)c4cc[nH]c4n3)c(OC)c2)C1 (stereo unspecified) | 22.3
10 | COc1cc(/C=N/Nc2ncnc3c2cnn3C(C)C)ccc1O | 31.6
11 | Cc1ccc(O)cc1Nc1ccnc2ccc(S(C)(=O)=O)cc12 | 3.42
12 | COc1cc(Nc2nccc(-c3cnn4ncccc34)n2)cc(OC)c1 | 77.3
13 | CN(C)C(=O)O[C@H]1CN[C@H](C#Cc2cc3ncnc(Nc4ccc(OCc5cccc(F)c5)c(Cl)c4)c3s2)C1 | 1.86
14 | c1ccc(Nc2ncc(-c3ccccc3)o2)cc1 | 1.62
15 | NC(=O)c1cccc(Nc2nccc(Nc3cccc(F)c3)n2)c1 | 2.19
16 | Cc1cc(-c2ccccn2)cc(C)c1/C=C/c1cncc(-c2nn[nH]n2)c1 | 0.95
17 | CCn1c(-c2nonc2N)nc2ccc(F)cc21 | 1.23

Row | Compound | inhibition [%]
18 | CN(C)c1cc2c(Nc3ccc4c(cnn4Cc4ccccc4)c3)ncnc2cn1 | 1.41
19 | COC(=O)c1ccc2c(c1)C(=Cc1cc(Br)c(O)c(Br)c1)C(=O)N2 | 7.3
20 | Cc1ccc(NC(=O)CC2CC2)cc1-c1ccc(C(=O)NCC2CC2)cc1 | 1.83
21 | CN(C)C(=O)O[C@@H]1CN[C@@H](C#Cc2cc3ncnc(Nc4ccc(OCc5cccc(F)c5)c(Cl)c4)c3s2)C1 | 0.69
22 | O=C(Nc1ccc(Oc2ccc3[nH]c(NC(=O)c4ccco4)nc3c2)cc1)Nc1cc(C(F)(F)F)ccc1F | -2.83
23 | c1ccc(Cc2nc3ccc(Nc4ncnc5ccccc45)cc3[nH]2)cc1 | 5.49
24 | CCS(=O)(=O)c1ccc(OC)c(Nc2nccc(N(C)c3ccc4c(C)n[nH]c4c3)n2)c1 | 2.41
25 | COc1cccc(-n2ncc3c(N/N=C/c4ccc(C)cc4)ncnc32)c1 | 1.46
26 | NS(=O)(=O)c1cccc(Nc2cc(-c3ccc(F)cc3)n[nH]2)c1 | 2.68
27 | COc1cc2ncn(-c3cc(OCc4ccccc4S(C)(=O)=O)c(C#N)s3)c2cc1OC | 3.74
28 | Cc1ccc(Nc2ccnc(Nc3cccc(C(N)=O)c3)n2)cc1O | 3.09
29 | NS(=O)(=O)c1ccc(-c2cc3ccncc3cc2OCc2ccccc2)cc1 | 3.69
30 | COc1cc2ncnc(Nc3ccc(C)c(O)c3)c2cc1OC | 2.38
31 | NS(=O)(=O)c1ccc(Nc2cc(-c3cccc(O)c3)n[nH]2)cc1 | 2.62
32 | NS(=O)(=O)c1cccc(-c2cc3ccncc3cc2OCc2ccccc2)c1 | 3.46
33 | CC(C)c1ccc2c(c1)NC(=O)/C2=N/Nc1ccc(S(N)(=O)=O)cc1 | -0.08

What follows are compounds tested against Dual specificity tyrosine-phosphorylation-regulated kinase 1A (Homo sapiens) (UniProt Q13627). Settings: at 0.1 µM.

Row | Compound | inhibition [%]
34 | CC(C)c1ccc(Nc2nccc(-c3cnn4ncccc34)n2)cc1 | 40.6
35 | NS(=O)(=O)c1ccc(NC=C2C(=O)Nc3ccc4ncsc4c32)cc1 | 30.9
36 | COC(=O)c1cncc(/C=C/c2c(C)cc(O)cc2C)c1 | 2.81
37 | Nc1nccc(C#Cc2cncnc2Nc2ccc(OCc3cccc(F)c3)c(Cl)c2)n1 | 3.44
38 | Oc1cccc(-c2nc(-c3ccccc3)[nH]c2-c2ccncc2)c1 | 2.29
39 | Cc1ccc2c(-c3ccnc(Nc4ccc5c(c4)OCCO5)n3)c(-c3ccc(C(F)(F)F)cc3)nn2n1 | 0.1
40 | Nc1nccc(-c2c(-c3ccc(F)cc3)nn3cc(C(F)(F)F)ccc23)n1 | 0.54
41 | CCOc1nccc2c1nc(-c1nonc1N)n2CC | 1.13
42 | CCCN1CCCC(c2ccc(Nc3nc(Nc4cc(F)ccc4C(N)=O)c4cc[nH]c4n3)c(OC)c2)C1 (stereo unspecified) | 67.5
43 | COc1cc(/C=N/Nc2ncnc3c2cnn3C(C)C)ccc1O | 1.4
44 | Cc1ccc(O)cc1Nc1ccnc2ccc(S(C)(=O)=O)cc12 | 4.16
45 | COc1cc(Nc2nccc(-c3cnn4ncccc34)n2)cc(OC)c1 | 85
46 | CN(C)C(=O)O[C@H]1CN[C@H](C#Cc2cc3ncnc(Nc4ccc(OCc5cccc(F)c5)c(Cl)c4)c3s2)C1 | 1.54
47 | c1ccc(Nc2ncc(-c3ccccc3)o2)cc1 | 3.02
48 | NC(=O)c1cccc(Nc2nccc(Nc3cccc(F)c3)n2)c1 | 0.47
49 | Cc1cc(-c2ccccn2)cc(C)c1/C=C/c1cncc(-c2nn[nH]n2)c1 | 2.5
50 | CCn1c(-c2nonc2N)nc2ccc(F)cc21 | 5.13

Row | Compound | inhibition [%]
51 | CN(C)c1cc2c(Nc3ccc4c(cnn4Cc4ccccc4)c3)ncnc2cn1 | 2.17
52 | COC(=O)c1ccc2c(c1)C(=Cc1cc(Br)c(O)c(Br)c1)C(=O)N2 | 14.2
53 | Cc1ccc(NC(=O)CC2CC2)cc1-c1ccc(C(=O)NCC2CC2)cc1 | 0.93
54 | CN(C)C(=O)O[C@@H]1CN[C@@H](C#Cc2cc3ncnc(Nc4ccc(OCc5cccc(F)c5)c(Cl)c4)c3s2)C1 | 0.28
55 | O=C(Nc1ccc(Oc2ccc3[nH]c(NC(=O)c4ccco4)nc3c2)cc1)Nc1cc(C(F)(F)F)ccc1F | -3.75
56 | c1ccc(Cc2nc3ccc(Nc4ncnc5ccccc45)cc3[nH]2)cc1 | 6.02
57 | CCS(=O)(=O)c1ccc(OC)c(Nc2nccc(N(C)c3ccc4c(C)n[nH]c4c3)n2)c1 | 2.89
58 | COc1cccc(-n2ncc3c(N/N=C/c4ccc(C)cc4)ncnc32)c1 | 5.94
59 | NS(=O)(=O)c1cccc(Nc2cc(-c3ccc(F)cc3)n[nH]2)c1 | -0.01
60 | COc1cc2ncn(-c3cc(OCc4ccccc4S(C)(=O)=O)c(C#N)s3)c2cc1OC | 6.14
61 | Cc1ccc(Nc2ccnc(Nc3cccc(C(N)=O)c3)n2)cc1O | 2.45
62 | NS(=O)(=O)c1ccc(-c2cc3ccncc3cc2OCc2ccccc2)cc1 | 1.26
63 | COc1cc2ncnc(Nc3ccc(C)c(O)c3)c2cc1OC | 5.24
64 | NS(=O)(=O)c1ccc(Nc2cc(-c3cccc(O)c3)n[nH]2)cc1 | 3.45
65 | NS(=O)(=O)c1cccc(-c2cc3ccncc3cc2OCc2ccccc2)c1 | 3.42
66 | CC(C)c1ccc2c(c1)NC(=O)/C2=N/Nc1ccc(S(N)(=O)=O)cc1 | 0.62
